Assay outcomes (PubChem)
DT40 TDP1 CPT = DT40-hTDP1 cell growth loss with CPT | AID 686979 | Potency, µM (highest dose often 46.2 µM), usual class: inhibitors | chicken DT40 Tdp1-/-;hTDP1 cells + 20 nM CPT, ATP luminescence, 48 h | 12% of 420,000 active; further: nearly all actives have a fitted effect of over 55% in size
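Chicken DT40 Tdp1-/- cells complemented with human TDP1, 400 cells/well, exposed to compounds plus 20 nM camptothecin for at least 48 h at 37 C; viability read as ATP content by CellTiter-Glo luminescence.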
DT40 TDP1 no CPT = qHTS for Inhibitors of human tyrosyl-DNA phosphodiesterase 1 (TDP1): qHTS in cells in absence of CPT; DT40 Tdp1-/- hTDP1 cells, no CPT, ATP luminescence, 48 h; Potency, µM (top dose mostly 46.2 µM), usual class: inhibitors; 15% of 420,000 active; further: nearly all actives have a fitted effect of over 55% in size
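Seeded 400 DT40-hTDP1 cells/well (vehicle DMSO, no 20 nM CPT); pinned compounds; ≥48 hr at 37 °C; CellTiter-Glo luminescence as viability measure.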
ClpP mod = qHTS Assay for Activators of ClpP; Potency, µM (top dose mostly 57.5 µM); 1.9% of 340,000 active; purified B. subtilis ClpP, FRET peptide cleavage, 20 min; AID 651965, 2013; active means well fitted falling curve with a large enough effect; inconclusive means small, poorly fitted or top-dose-only effect; inactive means no such curve, though single readings can be large or run the other way; further: the source files actives as falling curves though it sought activators and does not explain the sign; nearly all actives have a fitted effect of over 65% in size
Target sequence (P80244 whole entry, looked up): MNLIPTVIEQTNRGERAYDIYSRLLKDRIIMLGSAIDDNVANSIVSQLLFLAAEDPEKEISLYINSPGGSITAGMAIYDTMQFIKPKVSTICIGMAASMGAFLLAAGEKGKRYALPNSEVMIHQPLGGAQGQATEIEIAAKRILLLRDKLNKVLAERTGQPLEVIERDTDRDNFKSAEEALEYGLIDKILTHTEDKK
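Buffer: 100 mM Tris/HCl pH8, 100 mM KCl, 0.05% low protease BSA, 2.5% glycerol, 0.01% Tween-20. ClpP 10 microg/mL final; 20 min RT; delta FRET normalized to ADEP and DMSO controls.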
D3 antag = D3 dopamine receptor (human) antagonism | AID 652054 | max response, negative = inhibition, % | D3R cells, DiscoveRx beta-arrestin luminescence, antagonist mode; hits give low values | P35462 | 2.5% of 360,000 active; in the data active means max response below about -50%; inconclusive means no clear call, values can overlap the other calls
Target sequence (P35462 whole entry, looked up): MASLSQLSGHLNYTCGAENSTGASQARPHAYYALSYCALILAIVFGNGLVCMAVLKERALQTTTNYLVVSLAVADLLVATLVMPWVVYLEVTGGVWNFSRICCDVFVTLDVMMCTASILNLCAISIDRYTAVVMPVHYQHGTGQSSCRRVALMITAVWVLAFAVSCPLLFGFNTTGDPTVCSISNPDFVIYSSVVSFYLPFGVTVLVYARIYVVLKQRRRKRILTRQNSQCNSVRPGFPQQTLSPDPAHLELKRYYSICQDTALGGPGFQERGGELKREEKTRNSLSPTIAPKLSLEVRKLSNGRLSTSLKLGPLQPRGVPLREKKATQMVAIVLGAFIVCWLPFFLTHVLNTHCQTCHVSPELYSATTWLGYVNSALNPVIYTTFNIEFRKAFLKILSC
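Cells plated overnight at 1500 cells/well, then exposed to library compounds with dopamine controls for 90 minutes at 37 degrees C. DiscoveRx reagent added for 30–60 minutes at room temperature; luminescence read, quantitative HTS format.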
IL-1B inflam inh = blocks inflammasome-driven IL-1 beta release. THP-1 LPS/ATP IL-1B secretion, AlphaLISA, 16 h; hits give low values. activity change, % at 57.5 µM. 4.7% of 360,000 active. AID 743279; in the data active means activity change below about -50%; inconclusive means mostly about -30% to -49%
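THP-1 cells pretreated 1 hr with compounds (up to 57.5 uM final), then stimulated with LPS (250 ng/mL final) plus ATP (1.25 mM final); secreted IL-1B measured by AlphaLISA after 16 hr, decreased signal indicating inhibition.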
DRD3 agonist = activates the human D3 dopamine receptor | max activation, % | D3R DiscoveRx beta-arrestin cells, luminescence, 90 min | P35462 | 0.58% of 410,000 active; in the data active means max activation above about 30%
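Agonist-mode cell screen: cells plated at 1500/well and incubated overnight at 37 °C, then exposed to library compounds for 90 min at 37 °C. Detection reagent was added for 30–60 min at room temperature, and luminescence was read.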
Hits are given with their value; i = inactive; ? = inconclusive; nt = no result shown. This is a sample that favours compounds with a hit; in the whole collection about 21% have one here. Unless noted, the call rests on the fitted dose curve; in most records, active means well fitted inhibition curve with a large enough effect; inconclusive means small, poorly fitted or top-dose-only effect; inactive means flat fitted curve, though single readings scatter.

SMILES	DT40 TDP1 CPT	DT40 TDP1 no CPT	ClpP mod	D3 antag	IL-1B inflam inh	DRD3 agonist
Cc1nc2ccc(NC(=O)Nc3ccnc4cccnc34)cc2o1	?	21.1µM	nt	nt	nt	nt
COc1ccc(-n2ccn(Cc3ccccc3Cl)c(=O)c2=O)cc1OC	i	i	i	nt	nt	i
Cc1ccc(CN(C(=O)COc2ccccc2[N+](=O)[O-])c2ccccn2)o1	?	?	i	nt	nt	38
COc1ccccc1Nc1nc(NCC(C)C)nc(N)c1[N+](=O)[O-]	?	26µM	nt	i	i	i
CC(=O)c1c(C)[nH]c(C2=NNC(=NC(C)(C)C)SC2)c1C	i	i	nt	i	i	i
COc1ccc(CNC(=O)CN(Cc2ccco2)C(=O)CNS(=O)(=O)c2ccccc2)cc1	?	i	i	i	-67.1	i
Cc1ccc(C(=O)NCC(=O)OCC(=O)c2c(N)n(C)c(=O)n(C)c2=O)cc1C	i	i	i	i	i	i
COc1ccc(-c2c(C#N)c(SCC(=O)Nc3ccccc3C)nc(C)c2C(=O)Nc2ccccc2)cc1OC	i	i	i	nt	nt	i
CC(C)C[C@H](NC(=O)c1[nH]cnc1C(=O)N[C@@H](C)C(=O)OCc1ccccc1)C(=O)OCc1ccccc1	?	?	i	i	i	i
Cc1ccc(-c2c(CN3CCN(c4cc(C)ccc4C)CC3)csc2C)cc1	?	16µM	i	nt	nt	i
CCn1c2ccccc2c2nnc(SCCCn3c(=O)[nH]c4ccccc43)nc21	?	23µM	i	i	i	i
Cc1ccc(NC(=O)CC(=O)Nc2ccc(C)cc2C)c(C)c1	i	i	i	i	i	i
O=C(Cn1ccc2cc(S(=O)(=O)N3CCCCCC3)ccc21)NCc1cccc(Cl)c1	?	18µM	i	nt	nt	i
Cc1ccc(/C=N/NC(=O)CCCOc2ccc(Cl)cc2Cl)cc1	8.2µM	10.3µM	i	i	-77.0	i
COc1cccc(CSc2nc3n(n2)C(c2cccc(F)c2)C(C(=O)Nc2ccccc2C)=C(C)N3)c1 (configuration not stated)	i	i	i	nt	nt	i
CCOC(=O)C1CCN(C(c2cc3ccc(C)c(C)c3[nH]c2=O)c2nnnn2C2CCCCC2)CC1 (configuration not stated)	?	?	i	i	i	i
CN(C(=O)c1ccc(NC(=O)Cc2ccc(NC(=O)C3CCN(C(=O)C4CCCC4)CC3)cc2)cc1)C1CCCC1	?	?	i	i	i	i
CN(C)CCn1c2c(c(SCC(=O)NCc3ccccc3)nc1=O)CCCC2	i	i	i	i	i	i
O=C1[C@@H]2[C@@H](CN3CN(c4ccccc4)N=C(c4ccccc4)[C@@]23c2ccccc2)C(=O)N1c1ccccc1	5.8µM	13µM	3.5µM	i	i	i
CN(C)S(=O)(=O)c1ccc2c(c1)nnn2CCNC(=O)Nc1ccc(Br)cc1	i	i	i	nt	nt	i
COC(=O)CC1=NN(c2ccc(OC)cc2)C(=O)/C1=C\c1ccc(Cl)cc1	?	?	i	i	i	i
O=C(Nc1ccccc1F)c1coc(=O)c(Br)c1	0.52µM	1.6µM	nt	i	i	i
O=C(/C=C/c1ccccc1O)c1ccccc1	20.6µM	14.6µM	nt	i	-53.5	i
CCOC(=O)c1c(-c2ccc(C)o2)csc1NC(=O)CSc1nncs1	23µM	16µM	i	i	i	i
Cc1nn(C)c(C)c1S(=O)(=O)N(CC(=O)Nc1ccc(F)cc1F)c1ccc(C(C)C)cc1	?	?	i	nt	nt	i
SMILES	DT40 TDP1 CPT	DT40 TDP1 no CPT	ClpP mod	D3 antag	IL-1B inflam inh	DRD3 agonist
CCc1c(C)[nH]c2c1C(=O)C(CN1CCOCC1)CC2 (configuration not stated)	i	i	i	-102	i	i
Cc1cccc([C@@H]2[C@@H]3C(=O)N(Cc4ccccc4)C(=O)[C@@H]3[C@]3(CC(C)C)C(=O)N(c4cccc(F)c4)C(=O)N23)c1	?	?	i	i	i	i
Cc1ccc(C(CC(=O)N2CCCC2)c2ccccc2)c(O)c1 (configuration not stated)	i	i	i	i	i	i
CC(C)(C)CC(C)(C)c1ccc(O)c(-n2nc3ccccc3n2)c1	i	i	nt	nt	nt	i
COCCN=C1N[C@@H](c2ccc(Br)cc2)C(C(=O)OC)=C(C)N1Cc1ccccc1	?	?	i	i	?	i
COc1ccccc1/C=[N+](\[O-])C1SC(=S)N(C)C1(C)C (configuration not stated)	i	i	i	i	i	i
CC(C)c1ccc2oc(-c3ccc(Cl)c(NC(=O)Cc4ccccc4)c3)nc2c1	i	i	i	nt	nt	i
Cc1ccccc1NC(=O)OCc1ccccc1	i	i	nt	i	?	61
CCOC(=O)Cc1csc(NC(=O)c2ccc(C)cc2)n1	i	?	nt	i	i	i
CC(=O)N1CCc2cc(NC(=O)C3(C)CCN3CCc3ccccc3)ccc21 (configuration not stated)	20.6µM	20.6µM	i	i	i	i
COc1ccccc1C(=O)Nc1nc2cc3c(cc2s1)OCO3	?	i	i	i	i	i
COc1ccc2c(c1)c(=O)c(S(=O)(=O)c1ccc(F)cc1)cn2Cc1ccccc1Cl	0.26µM	0.23µM	?	nt	nt	i
C/C(=N\NC(=S)NCC(C)(C)C)c1cc(F)cc(F)c1O	15µM	15µM	nt	-88	-110	i
COc1ccccc1N1CCN(C2CCCN(Cc3cccc(O)c3)C2)CC1 (configuration not stated)	i	i	i	i	i	i
CCCN(CCC)CCCNC(=O)c1cc2c(-c3ccc(OC)c(OC)c3)nn(C)c2s1	15µM	4.6µM	?	-92	-52	i
COc1cc(CNCc2cccc3ccccc23)cc(OC)c1	?	?	i	?	i	i
CCOC(=O)c1c(CN2CCCCC2)n(C)c2cc(Br)c(OC)cc12	?	11µM	i	i	i	i
CCCCCC1NC(=O)NC1CCCCCC(=O)O (configuration not stated)	i	i	i	i	i	i
COc1ccc(-c2ccc3ccccc3n2)cc1OC	i	?	nt	i	i	i
CCC(C(=O)Nc1ccc(C(C)=O)cc1)n1c(C)c2cnn(-c3ccccc3)c(=O)c2c1C (configuration not stated)	23µM	?	i	nt	nt	i
Cc1cc(C)nc(N2CCC(C(=O)NC3CCCc4ccccc43)CC2)n1 (configuration not stated)	i	i	i	i	i	i
COc1ccc(-c2cc3c(=O)n(CC(=O)NCc4ccc(F)cc4)ncn3n2)cc1	?	?	i	i	i	i
Cc1ccc(CN2CCCn3nc(C(=O)NCC(C)c4ccccc4)cc3C2=O)cc1 (configuration not stated)	?	16µM	i	nt	nt	i
CN1CCN(S(=O)(=O)c2cccc(C(=O)Nc3sc4c(c3-c3nc5ccccc5[nH]3)CCCC4)c2)CC1	15µM	13µM	i	i	i	i
